Measurements published in the supplement of paper PMC8728848.
The full list was thinned out, with the strongest signals kept by preference.

B1: CD23 (Homo sapiens) (protein)
chain: MELQVSSGFVCNTCPEKWINFQRKCYYFGKGTKQWVHARYACDDMEGQLVSIHSPEEQDFLTKHASHTGSWIGLRNLDLKGEFIWVDGSHVDYSNWAPGEPTSRSQGEDCVMMRGSGRWNDAFCDRKLGAWVCDRLATCTPPASEGSAESMGPDSRPDPDGRLPTPSAPLHS
B2: STA (Solanum tuberosum) (protein)
chain: NASAPLPYPQCGLKKGGGKCIKTGECCSIWGWCGTTSDYCAPGYCQKQCPGPYPQGRCGWQANGKSCPTGTGQCCSNAGWCGTTSDYCAPNNCQSQCKLPPPPPSPPPPPPSPPPPSPPPPPPSPPPPSPSPPPPPPSPPPPSPPPPSPPPPSPPPPPSPSPPPPPPSPPPPPPPLPYPQCGMKKGGGKCIKTGECCSIWGWCGTTSKYCSPGYCQMQCPDPYPEGRCGWQANGKSCPTGTGQCCSNAGWCGTTSAYCAPVNCQAQCNTTTLTSPIKNRMRGIESFMLNVV

Experiments:
Experiment in all cases: glycan array binding signal (z-score within array); higher = stronger binding
Settings in all cases: glycan notation: IUPAC condensed, linker removed
[1] = target: Fuc(a1-2)Gal(b1-4)GlcNAc6S
In short: (§1)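 Glycan array data were curated from 3228 arrays in the Consortium for Functional Glycomics database and kept only where the protein sequence was available. Glycan names were converted to IUPAC-condensed notation, and columns mapping to the same glycan were averaged. The binding signal is a within-array Z-score, averaged across arrays of the same protein sequence at different concentrations or buffers and across linkers. Negative Z-scores can be read as non-binding.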

[2] = target: Fuc(a1-2)Gal(b1-4)[Fuc(a1-3)]GlcNAc
In short: as §1

Fuc(a1-2)[Gal(a1-3)]Gal = target: Fuc(a1-2)[Gal(a1-3)]Gal
In short: as §1

[3] = target: Fuc(a1-2)[Gal(a1-3)]Gal(b1-3)GlcNAc
In short: as §1

[4] = target: Fuc(a1-2)[Gal(a1-3)]Gal(b1-4)[Fuc(a1-3)]GlcNAc
In short: as §1

[5] = target: Fuc(a1-2)[GalNAc(a1-3)]Gal(b1-4)[Fuc(a1-3)]GlcNAc
In short: as §1

[6] = target: Fuc(a1-3)[Gal3S(b1-4)]Glc6S
In short: as §1

[7] = target: Fuc(a1-3)[Gal3S(b1-4)]GlcNAc6S
In short: as §1

Gal(a1-6)Glc = target: Gal(a1-6)Glc
In short: as §1

[8] = target: Gal(b1-4)GlcNAc(b1-2)Man(a1-3)[Gal(b1-4)GlcNAc(b1-2)Man(a1-6)]Man(b1-4)GlcNAc(b1-4)GlcNAc
In short: as §1

GalNAc(b1-4)GlcNAc = target: GalNAc(b1-4)GlcNAc
In short: as §1

[9] = target: GlcNAc(b1-2)Man(a1-3)[GlcNAc(b1-2)Man(a1-6)]Man(b1-4)GlcNAc(b1-4)GlcNAc
In short: as §1

[10] = target: GlcNAc(b1-3)Gal(b1-3)GalNAc
In short: as §1

GlcNAc(b1-3)Gal(b1-4)Glc = target: GlcNAc(b1-3)Gal(b1-4)Glc
In short: as §1

[11] = target: Neu5Ac(a2-3)Gal(b1-3)GlcNAc(b1-3)Gal(b1-3)GlcNAc
In short: as §1

[12] = target: Neu5Ac(a2-3)Gal(b1-4)[Fuc(a1-3)]GlcNAc(b1-3)Gal
In short: as §1

[13] = target: Neu5Ac(a2-3)Gal(b1-4)[Fuc(a1-3)]GlcNAc(b1-3)Gal(b1-4)GlcNAc
In short: as §1

Neu5Ac(b2-6)GalNAc = target: Neu5Ac(b2-6)GalNAc
In short: as §1

[14] = target: Neu5Ac9Ac(a2-6)Gal(b1-4)GlcNAc
In short: as §1

[15] = target: Neu5Gc(a2-6)Gal(b1-4)GlcNAc
In short: as §1

[16] = target: Fuc(a1-2)Gal(b1-4)[Fuc(a1-3)]GalNAc(b1-3)Gal(b1-4)[Fuc(a1-3)]GlcNAc(b1-3)Gal(b1-4)[Fuc(a1-3)]GalNAc
In short: as §1

[17] = target: Fuc(a1-2)[GalNAc(a1-3)]Gal(b1-4)GlcNAc
In short: as §1

Gal(a1-3)Gal(b1-4)GlcNAc = target: Gal(a1-3)Gal(b1-4)GlcNAc
In short: as §1

[18] = target: Gal(b1-4)GalNAc(b1-3)[Fuc(a1-2)]Gal(b1-4)GlcNAc
In short: as §1

[19] = target: Gal(b1-4)GlcNAc(b1-6)GalNAc
In short: as §1

Gal3S(b1-4)GlcNAc = target: Gal3S(b1-4)GlcNAc
In short: as §1

Gal3S(b1-4)GlcNAc6S = target: Gal3S(b1-4)GlcNAc6S
In short: as §1

Gal4S(b1-4)GlcNAc = target: Gal4S(b1-4)GlcNAc
In short: as §1

[20] = target: GlcNAc(b1-3)[GlcNAc(b1-6)]GlcNAc
In short: as §1

[21] = target: Man(a1-2)Man(a1-2)Man(a1-6)[Man(a1-3)]Man
In short: as §1

Neu5Ac(a2-3)Gal = target: Neu5Ac(a2-3)Gal
In short: as §1

[22] = target: Neu5Ac(a2-3)Gal(b1-4)GlcNAc6S
In short: as §1

[23] = target: Neu5Ac(a2-3)Gal(b1-4)[Fuc(a1-3)]GlcNAc6S
In short: as §1

[24] = target: Neu5Ac(a2-8)Neu5Ac(a2-8)Neu5Ac(a2-3)Gal(b1-4)Glc
In short: as §1

Binder	glycan array binding signal (z-score) [1]	glycan array binding signal (z-score) [2]	glycan array binding signal (z-score) (Fuc(a1-2)[Gal(a1-3)]Gal)	glycan array binding signal (z-score) [3]	glycan array binding signal (z-score) [4]	glycan array binding signal (z-score) [5]	glycan array binding signal (z-score) [6]	glycan array binding signal (z-score) [7]	glycan array binding signal (z-score) (Gal(a1-6)Glc)	glycan array binding signal (z-score) [8]	glycan array binding signal (z-score) (GalNAc(b1-4)GlcNAc)	glycan array binding signal (z-score) [9]	glycan array binding signal (z-score) [10]	glycan array binding signal (z-score) (GlcNAc(b1-3)Gal(b1-4)Glc)	glycan array binding signal (z-score) [11]	glycan array binding signal (z-score) [12]	glycan array binding signal (z-score) [13]	glycan array binding signal (z-score) (Neu5Ac(b2-6)GalNAc)	glycan array binding signal (z-score) [14]	glycan array binding signal (z-score) [15]	glycan array binding signal (z-score) [16]	glycan array binding signal (z-score) [17]	glycan array binding signal (z-score) (Gal(a1-3)Gal(b1-4)GlcNAc)	glycan array binding signal (z-score) [18]	glycan array binding signal (z-score) [19]	glycan array binding signal (z-score) (Gal3S(b1-4)GlcNAc)	glycan array binding signal (z-score) (Gal3S(b1-4)GlcNAc6S)	glycan array binding signal (z-score) (Gal4S(b1-4)GlcNAc)	glycan array binding signal (z-score) [20]	glycan array binding signal (z-score) [21]	glycan array binding signal (z-score) (Neu5Ac(a2-3)Gal)	glycan array binding signal (z-score) [22]	glycan array binding signal (z-score) [23]	glycan array binding signal (z-score) [24]
B1	-0.186	0.228	-0.374	-0.086	0.988	0.752	2.25	0.491	0.204	-0.225	-0.48	-0.157	1.43	-0.494	-0.189	-0.435	1.15	-0.582	1.43	-0.645														
B2	0.551																		-0.498		-0.504	2.86	3.27	0.033	2.69	2.55	2.58	3.08	-0.269	-0.506	-0.507	3.23	-0.49	-0.5
